The list is not random: actives were taken first. Their share in the collection is about 4.2%.
Sfp PPTase inh: Sfp phosphopantetheinyl transferase inhibition. Q9F4F7. Biochemical Sfp PPTase activity, qHTS. Potency, µM, without a hit: largest response in the series, negative = inhibition, most hits filed as inhibitors. 310,000 tested, 3.5% active;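 further: the enzyme is Sfp with the accession as filed and its product quenches rhodamine fluorescence; 0% = enzyme reaction without inhibitor and -100% = no enzyme wells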
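Fluorescence-quenching assay: 15 nM Sfp-PPTase preincubated 15 min at room temperature with compound, then 5 uM rhodamine-CoA and 12.5 uM BHQ-2-labelled YbbR peptide added. Fluorescence (ex 525/em 598 nm) read at start and after 30 min; difference gives rate.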
12-LOX inh: ALOX12 (human) lipoxygenase inhibition; P18054; purified 12hLO, xylenol orange hydroperoxide absorbance; Potency, µM (titrated, usually from 108 µM), for inactives: at the highest dose activity change, negative = inhibition, actives largely listed as inhibitors; 580,000 tested, 1.1% active; AID 1671190
Target sequence (P18054 whole entry, looked up): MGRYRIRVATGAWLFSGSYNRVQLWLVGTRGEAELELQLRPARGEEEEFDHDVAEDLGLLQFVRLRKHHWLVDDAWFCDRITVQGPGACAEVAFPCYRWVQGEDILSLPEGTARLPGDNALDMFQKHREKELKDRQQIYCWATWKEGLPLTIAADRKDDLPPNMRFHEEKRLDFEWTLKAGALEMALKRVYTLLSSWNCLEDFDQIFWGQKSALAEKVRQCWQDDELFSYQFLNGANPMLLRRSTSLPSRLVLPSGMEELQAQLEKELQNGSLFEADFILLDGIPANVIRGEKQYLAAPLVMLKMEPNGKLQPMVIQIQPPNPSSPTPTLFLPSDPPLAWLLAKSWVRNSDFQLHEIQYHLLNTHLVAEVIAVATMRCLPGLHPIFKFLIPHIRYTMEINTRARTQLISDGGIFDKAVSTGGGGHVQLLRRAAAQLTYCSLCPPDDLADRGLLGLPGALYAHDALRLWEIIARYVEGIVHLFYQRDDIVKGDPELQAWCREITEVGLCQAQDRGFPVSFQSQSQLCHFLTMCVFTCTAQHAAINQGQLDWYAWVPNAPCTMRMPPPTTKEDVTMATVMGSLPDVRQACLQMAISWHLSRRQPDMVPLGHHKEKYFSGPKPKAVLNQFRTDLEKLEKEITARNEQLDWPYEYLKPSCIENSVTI
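Purified human 12hLO at 150 nM in 25 mM Hepes, 0.01% Triton X-100, pH 7.0, preincubated 15 min at room temperature with compound. Reaction started with 40 uM arachidonic acid, 30 min at room temperature. Hydroperoxide measured by Fe-xylenol orange, 573/405 nm absorbance ratio.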
VDR inhibitor: vitamin D3 receptor (human) inhibition; P11473; VDR-SRC2-3 peptide fluorescence polarization, 2 h; Potency, µM, for the others: max response, negative = inhibition, actives largely listed as inhibitors; 400,000 tested, 0.93% active
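Signal is fluorescence polarization, reporting how far test compounds block the interaction of VDR with the SRC2-3 coregulator peptide after a 2 h room-temperature incubation.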
PLK1 PBD inh: inhibitors of human PLK1 polo-box domain binding | P53350 | Plk1 PBD binding of FITC phosphopeptide, fluorescence polarization | Potency, µM, inactives show max response, negative = inhibition, usual class: inhibitors | 360,000 tested, 2.8% active; further: series mostly up to about 57 µM; nearly all actives have a fitted effect of over 65% in size
Starred values were filed as active, the others as inactive; ? = inconclusive; . = no result shown; [ ] = remark or other dose. The call rests on the fitted dose curve; in most records, active means well fitted curve in the direction sought with a large enough effect; inconclusive means small, poorly fitted or top-dose-only effect, or another doubt; inactive means no such curve, though single readings can be large; an effect the other way counts as inactive or inconclusive. Unless noted, on the % scale 0 is the no-effect control and ±100 the full control effect; potency means the concentration at half of the fitted maximal effect.

SMILES	Sfp PPTase inh	12-LOX inh	VDR inhibitor	PLK1 PBD inh
COc1ccc(CN2C(=O)c3cccnc3C2Nc2cc(Cl)ccc2OC)cc1 (centres undefined)	1.6%	12.6µM*	4.4%	-11.4%
CCOC(=O)c1ccc(NC(=O)CC2C(=O)N(c3ccc(F)cc3)C(=O)N2CCCOC)cc1 (centres undefined)	-9.8%	25.3%	1.7%	-11.0%
COc1ccc(N2C(=O)CC(Sc3n[nH]c(-c4ccccc4)n3)C2=O)cc1 (centres undefined)	35.5µM*	0.3%	-20.7%	26.7µM*
O=C(c1ccc(F)cc1)c1ccc(N2CCCCC2)cc1	-17.7%	-26.3%	7.4%	0.0%
CCOc1ccc(N=C(NN)c2ccc3ccccc3n2)cc1	14.1µM*	-18.2%	5.5%	?
COCc1cc(C)nc(OCC(=O)N/N=C/c2ccco2)c1C#N	26.7%	17.8%	-13.6%	-0.9%
Cc1nnc(N2C(=O)C(O)=C(C(=O)c3ccco3)C2c2ccc(C(C)C)cc2)s1 (centres undefined)	56.2µM*	44.7µM*	?	-20.1%
COc1cccc(C(=O)CSc2nccn2C)c1	56.2µM*	?	-8.1%	-6.0%
CCOc1ccc(-n2c(-c3ccco3)nc3c(cnn3-c3ccc(C)cc3)c2=O)cc1	22.8%	11.2%	16.5%	-6.7%
CCC(=O)N1CCCC(C)(C(=O)Nc2ccc3scnc3c2)C1 (centres undefined)	.	-5.9%	.	-5.5%
Cc1cc2c(cc3c(=O)n(CC(=O)NCc4ccccc4Br)ncn32)s1	.	-29.0%	1.7%	.
Cc1occc1C(=O)Nc1cccc([N+](=O)[O-])c1	8.2%	-26.7%	22.4µM*	-18.9%
CCOc1ccc(-c2nnc(-c3ccc(OC)cc3)o2)cc1	3.6%	-8.3%	2.0%	-1.8%
Cc1cccc(N2C(=O)CC(Sc3nnc(C)s3)C2=O)c1 (centres undefined)	-10.3%	-4.9%	-18.0%	29.9µM*
CC(C)c1ccc(-c2nc3cc(NC(=O)c4cccnc4)ccc3o2)cc1	.	39.8µM*	.	.
Cc1cccc(NC(=O)Oc2ccc(Cl)c3cccnc23)c1	.	39.8µM*	.	-3.4%
COC(=O)C(C)Sc1n[nH]c(=S)s1 (centres undefined)	50.1µM*	?	-7.2%	?
CC(C)C(=O)N1CC(=O)N(C2CCCCC2)CC(OCc2ccccc2)C1 (centres undefined)	.	32.8%	.	.
Cc1ccc(C(O)c2nc3ccccc3n2C(C)C)cc1 (centres undefined)	17.6%	?	4.7%	-14.1%
Nc1nc(N)nc(-c2cc(O)ccc2O)n1	.	-4.3%	18.8%	-5.6%
O=C(NCc1ccco1)c1cc2cc(Br)ccc2o1	20µM*	?	89.1µM*	10.6µM*
Cc1ccc(S(=O)(=O)N2CCN(c3nc(-c4cccs4)nc4cccnc34)CC2)cc1	.	.	-7.1%	.
Cc1cc(C(=O)NC(Cc2c[nH]c3ccccc23)C(=O)O)c(C)o1 (centres undefined)	12.0%	0.0%	-6.4%	-0.1%
O=C(O)c1cc(O)c2c(c1)[C@@H]([C@H]1c3cc(C(=O)O)cc(O)c3C(=O)c3c(O[C@@H]4O[C@H](CO)[C@@H](O)[C@H](O)[C@H]4O)cccc31)c1cccc(O[C@@H]3O[C@H](CO)[C@@H](O)[C@H](O)[C@H]3O)c1C2=O	.	.	-20.1%	2.67µM*
O=C(CCSC1=NCCCN1)c1ccc(F)cc1	.	44.7µM*	70.8µM*	?
SMILES	Sfp PPTase inh	12-LOX inh	VDR inhibitor	PLK1 PBD inh
Cc1ccc(C2=NN=C(NC(=O)C(F)(F)F)SC2)cc1	?	?	50.1µM*	-24.0%
CN1CCN(CCOCCOc2ccc(Br)cc2Cl)CC1	56.2µM*	-21.9%	18.5%	3.6%
O=C(Nc1n[nH]c(=S)s1)c1ccco1	56.2µM*	?	-23.4%	?
Cc1cccc2cc(C#N)c(NCCNC(=O)COc3ccccc3)nc12	50.1µM*	-4.2%	-12.3%	-10.7%
O=C(O)C1CSC(c2ccc3c(c2)OCO3)N1 (centres undefined)	25.1µM*	?	?	10.6µM*
CC(C)N(CCC#N)C(=O)Nc1ccc2c(c1)CCO2	13.6%	209.9%	3.7%	-7.2%
COc1ccc(-n2c(=O)cnc3cnc(Nc4ccccc4)nc32)cc1	18.8%	193.1%	-1.1%	.
O=C(CCNc1cccc(F)c1)c1cccc([N+](=O)[O-])c1	20.1%	-4.0%	89.1µM*	?
C#CCOCCOCCOCCNc1nc(N2CCN(C(=O)[C@H](CCC(=O)O)n3cc(C(N)CO)nn3)CC2)nc(N2CCN(C(=O)[C@H](CCC(=O)O)n3cc(C(N)CO)nn3)CC2)n1 (some centres undefined)	-23.5%	.	.	.
N=c1n(Cc2ccccc2)c2ccccc2n1CC(O)COc1ccc(Cl)cc1Cl (centres undefined)	17.8µM*	?	6.1%	?
CCOC(=O)c1ccccc1NC(=O)CN(c1cccc(C)c1C)S(=O)(=O)c1ccccc1	.	0.0%	-0.9%	.
CN(C)/C=N/c1cc(=O)n(Cc2ccccc2)c(=O)n1C	16.7%	4.7%	31.3%	-0.1%
COc1cccc2oc(SC)cc(=O)c12	-4.8%	.	-24.9%	.
O=C(COC(=O)c1cc(=O)[nH]c2ccccc12)Nc1ccc(F)cc1	.	?	?	-3.1%
COc1ccccc1CNCc1ccc(C)cc1	-16.5%	1µM*	-1.3%	4.9%
O=C(CSc1cccc2cccnc12)NNC(=O)C(c1ccccc1)c1ccccc1	.	-13.3%	.	.
O=C1c2cccc3c(O)ccc(c23)C(=O)N1Cc1ccco1	7.08µM*	?	?	4.74µM*
O=C(C#Cc1ccccc1)c1cccc([N+](=O)[O-])c1	-24.2%	-8.3%	?	0.597µM*
CCC(=O)c1ccc(OCc2ccc(Cl)c(Cl)c2)cc1	.	-23.4%	.	.
CCOC(=O)c1c(NC(C)=O)sc2c(O)c(Br)cc(Br)c12	35.5µM*	?	-11.3%	-10.5%
Cc1ccc(C(=O)CSc2nc3cc(S(=O)(=O)N4CCOCC4)ccc3o2)cc1	-15.0%	0.0%	-3.7%	23.8µM*
COc1ccc(CN(C)C[C@@H]2OCc3cnnn3CCCC(=O)N([C@H](C)CO)C[C@H]2C)cc1	.	-5.4%	.	?
CCCC(C)c1nnc(NC(=O)C(=O)OCC)s1 (centres undefined)	20µM*	?	?	10.6µM*
Cc1cccc(NC(=S)NCC23C=CC(O2)C2C(=O)N(c4ccc(Cl)cc4)C(=O)C23)c1 (centres undefined)	35.5µM*	?	?	-13.4%
Fc1ccc(-n2c(-c3ccco3)n[nH]c2=S)cc1	79.4µM*	?	2.6%	-6.6%
SMILES	Sfp PPTase inh	12-LOX inh	VDR inhibitor	PLK1 PBD inh
O=C(CCS(=O)(=O)c1nc(-c2ccc3c(c2)OCO3)cc(C(F)(F)F)n1)Nc1ccccc1F	.	?	39.8µM*	.
COc1cccc2cc(C(C)N(CCCN3CCOCC3)C(=S)Nc3ccc(C)c(C)c3)oc12 (centres undefined)	14.0%	-2.3%	6.4%	4.6%
CC1S/C(=N/N=C/c2ccco2)N(Cc2ccccc2)C1=O (centres undefined)	31.6µM*	?	-4.3%	-10.6%
C[C@H](CO)N1C[C@H](C)[C@@H](CN(C)Cc2ccc(-c3ccccc3)cc2)Oc2c(NS(=O)(=O)c3ccc(F)cc3)cccc2C1=O	.	-11.3%	-3.8%	-10.0%
C=CC1C(N2CCOCC2)C(C)(C)S1(=O)=O (centres undefined)	13.2%	-2.5%	-5.9%	9.47µM*
C/C(N)=C(/C#N)C(=O)CSc1ncnc2ccccc12	-6.2%	?	-1.5%	26.7µM*
COc1ccc(CN(C)C(=O)Cn2ccsc2=N)cc1OC	14.2%	5.5%	8.2%	?
O=S(=O)(c1ccccc1)N1CCN(Cc2cccc(Cl)c2)CC1	-24.7%	-16.3%	3.3%	-6.7%
